Pf growth 48h = Primary qHTS for delayed death inhibitors of the malarial parasite plastid, 48 hour incubation; P. falciparum luciferase growth in erythrocytes, 48 h; Potency, µM (titrated, usually from 28.7 µM), actives largely listed as inhibitors; 5.9% of 310,000 active
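Luminescence readout; reporter = integrated firefly luciferase in P. falciparum. RBC culture at 2% hematocrit, 0.1% parasitemia final, 37 C/5% CO2; decreased signal taken as growth inhibition.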
LmPK inh = qHTS Assay for Inhibitors of Leishmania Mexicana Pyruvate Kinase (LmPK); Potency, µM (titrated, usually from 57.5 µM), usual class: inhibitors; purified LmPK, Kinase-Glo ATP luminescence, 1 h; Q27686; 0.37% of 290,000 active
Target sequence (Q27686 whole entry, looked up): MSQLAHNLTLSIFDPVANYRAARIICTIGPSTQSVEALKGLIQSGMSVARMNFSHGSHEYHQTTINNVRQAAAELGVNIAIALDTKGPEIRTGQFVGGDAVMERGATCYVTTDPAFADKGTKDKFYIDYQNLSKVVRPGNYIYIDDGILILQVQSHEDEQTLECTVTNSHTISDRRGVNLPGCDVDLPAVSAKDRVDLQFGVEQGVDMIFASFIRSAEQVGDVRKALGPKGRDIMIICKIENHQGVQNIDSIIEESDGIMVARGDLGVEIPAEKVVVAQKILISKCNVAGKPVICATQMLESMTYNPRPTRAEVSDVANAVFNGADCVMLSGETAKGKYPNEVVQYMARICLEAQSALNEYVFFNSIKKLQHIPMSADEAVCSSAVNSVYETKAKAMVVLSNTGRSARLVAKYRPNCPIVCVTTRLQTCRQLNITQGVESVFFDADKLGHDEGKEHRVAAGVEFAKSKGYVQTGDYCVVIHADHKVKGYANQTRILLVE
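Purified LmPK (0.1 nM) converted ADP (0.1 mM) to ATP with PEP (0.5 mM) in imidazole buffer pH 7.2 with KCl and MgCl2, 1 h at room temperature. ATP was read by Kinase-Glo luminescence; data normalized to uninhibited and no-enzyme controls.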
Shiga inhibitor = A qHTS for Small Molecule Inhibitors of Shiga Toxin; Vero cells, Shiga toxin protein synthesis inhibition reporter; inhibition, % at 38.7 µM; 9.2% of 290,000 active; AID 2315, 2010; in the data active means inhibition mostly above about 28%, no sharp cut-off; inactive means mostly below about 43%
Cycloheximide cs = Cycloheximide Counterscreen for Small Molecule Inhibitors of Shiga Toxin | cell reporter, cycloheximide protein synthesis inhibition counterscreen | max response, % | 12% of 300,000 active; in the data active means max response mostly above about 13%, no sharp cut-off; inactive means mostly below about 14%; further: read at 38.3 µM for the half of the compounds with a filed dose
Pf growth 96h = Primary qHTS for delayed death inhibitors of the malarial parasite plastid, 96 hour incubation | AID 504834, 2011 | 6.9% of 320,000 active | Potency, µM (titrated, usually from 28.7 µM), actives largely listed as inhibitors | P. falciparum luciferase reporter growth, 96 h
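P. falciparum expressing integrated firefly luciferase grown in erythrocytes (2% hematocrit, 0.05% parasitemia final) with compounds for 96 hours at 37 C, 5% CO2. Growth inhibition read as loss of luminescence after adding luciferase detection reagent.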
Hits are given with their value; i = inactive; ? = inconclusive; nt = no result given; [ ] = another dose, or the depositor's remark. Rows were chosen to be rich in hits. Some 22% of all compounds tested hit in one or more screens of this group. Unless noted, the call rests on the fitted dose curve; in most records, active means well fitted inhibition curve with a large enough effect; inconclusive means small, poorly fitted or top-dose-only effect, or another doubt; inactive means no such curve, though single readings can be large or run the other way.

SMILES	Pf growth 48h	LmPK inh	Shiga inhibitor	Cycloheximide cs	Pf growth 96h
O=C1CC(c2ccco2)CC2=C1C(c1ccncc1)n1nc(C(F)(F)F)nc1N2 (configuration not stated)	nt	nt	i	i	nt
CC(O)[C@H]1CNC(=O)C(=O)N1CC1(c2ccccc2)CC1 (some centres not stated)	i	i	i	i	i
CCC(C)NC(=O)c1ccc([N+](=O)[O-])c(Cl)c1 (configuration not stated)	i	i	i	i	?
CCCCCN(C(=O)CCC(=O)OCC(=O)c1ccc(C(C)CC)cc1)c1c(N)n(CCCC)c(=O)[nH]c1=O (configuration not stated)	10µM	nt	nt	nt	?
CCN(CC)C(=O)c1ccc(-c2nnc(Nc3cccc(O)c3)c3ccccc23)cc1	2.9µM	i	nt	i	i
c1csc(-c2csc(-c3cccs3)n2)c1	i	i	118	30	i
O=C(NCc1cccc(C(F)(F)F)c1)C1CC(c2c(Cl)cccc2Cl)=NO1 (configuration not stated)	i	i	i	i	i
CCOC(=O)c1cc2c(=O)n3ccccc3nc2n(CCOC)c1=NC(=O)c1c(-c2c(F)cccc2Cl)noc1C	?	i	i	i	5.9µM
CCN(CC)C(=O)c1sc(NC(=O)c2ccc(C)c([N+](=O)[O-])c2)c(C#N)c1C	i	i	i	i	i
CC[C@H](C)[C@H](NC(=O)[C@H](Cc1ccc(O)cc1)NC(=O)[C@H](CCCNC(=N)N)NC(=O)[C@H](CCCNC(=N)N)NC(=O)[C@H](CC(C)C)NC(=O)[C@H](CCC(N)=O)NC(=O)[C@@H](NC(=O)[C@H](CCC(=O)O)NC(=O)[C@H](Cc1ccc(O)cc1)NC(=O)[C@H](CCC(N)=O)NC(=O)[C@H](C)NC(=O)[C@H](CCCNC(=N)N)NC(=O)[C@H](CCC(N)=O)NC(=O)[C@H](CCC(=O)O)NC(=O)[C@H](Cc1cnc[nH]1)NC(=O)[C@@H](NC(=O)[C@H](C)NC(=O)[C@H](Cc1ccc(O)cc1)NC(=O)[C@H](CC(=O)O)NC(=O)CNC(=O)[C@@H]1CCCN1C(=O)[C@H](Cc1ccc(O)cc1)NC(=O)[C@H](CCSC)NC(=O)[C@@H]1CCCN1C(=O)[C@H](CCC(=O)O)NC(=O)[C@H](CC(C)C)NC(=O)[C@@H]1CCCN1C(=O)[C@H](C)N)[C@@H](C)O)[C@@H](C)O)C(=O)N[C@@H](CC(N)=O)C(=O)N[C@H](C(=O)N[C@@H](CC(C)C)C(=O)N[C@H](C(=O)N[C@@H](CCCNC(=N)N)C(=O)N1CCC[C@H]1C(=O)N[C@@H](CCCNC(=N)N)C(=O)N[C@@H](Cc1ccc(O)cc1)C(N)=O)[C@@H](C)O)[C@@H](C)O	nt	nt	i	i	nt
O=C(CN1C(=O)C2C3C=CC(C3)C2C1=O)Nc1ccc2c(c1)OCCO2 (configuration not stated)	i	i	60	i	i
Cc1noc(C)c1CSc1nc2sc(C)c(C)c2c(=O)n1C1CCCC1	4.15µM	i	i	i	nt
CC1C(=O)N2CCCc3cc(S(=O)(=O)NCc4ccccc4Cl)cc1c32 (configuration not stated)	13µM	i	i	i	i
COc1ccc(/C=N\Nc2ccccc2[N+](=O)[O-])c(C(=O)O)c1OC	i	i	88	50	i
Cc1cccc(Oc2ccc(NC(=O)C3=CC=CN4CCS(=O)(=O)N=C34)cc2)c1	?	nt	nt	nt	12µM
CC1(c2ccc3ccccc3c2)NC(=O)N(CC(=O)N2CCCC(C(F)(F)F)C2)C1=O (configuration not stated)	i	nt	nt	nt	?
N#Cc1ccc(Oc2ccc(NC(=O)C3CC=CCC3C(=O)O)cc2)cc1 (configuration not stated)	i	i	i	i	?
CN(CCc1ccccn1)C(=O)CCc1nnc(CCCc2ccccc2)o1	i	i	73	45	?
O=C(Oc1cccc2cccnc12)c1ccccc1	?	nt	i	i	i
CCOC(=O)c1ccc(NC(=S)NC(=O)COc2ccccc2)cc1	i	i	i	54.7	i
CC(C)(C)C(=O)NC1CCN(C(=O)N2CCCC2)CC1	i	i	i	i	?
Cc1cc(=O)oc2cc(OCC(=O)Nc3ccc(CN4CCOCC4)cc3)ccc12	?	i	i	i	i
COc1ccc(OC2CCN(S(=O)(=O)c3ccccc3)CC2)cc1	i	i	i	i	i
CC(=O)N1N=C(c2ccccc2)CC1c1ccccc1 (configuration not stated)	i	i	i	i	?
Cc1n[nH]c(C)c1S(=O)(=O)N1CCCC(C(=O)N2CCN(c3ccc(Cl)cc3)CC2)C1 (configuration not stated)	6.6µM	i	i	i	i
SMILES	Pf growth 48h	LmPK inh	Shiga inhibitor	Cycloheximide cs	Pf growth 96h
COc1nc(C)ccc1-c1noc(-c2ccccn2)n1	i	22µM	144	57	i
COC(=O)c1nn(-c2cccc(C)c2)c2nnc(Cc3ccc(C)cc3)c(=O)n12	i	i	i	i	i
O=C(Cn1cc2c(n1)CCCCC2)NC1CCN(Cc2ccccc2)CC1	nt	i	i	i	11.7µM
COc1ccc(CCN2C(=NC(=O)C(C)C)SC3CS(=O)(=O)CC32)cc1OC (configuration not stated)	i	i	i	i	i
COc1ccc(CCNC(=O)CC(=O)NCCc2ccc(OC)cc2)cc1	?	i	i	i	i
COc1ccc(C(=O)Nn2c(SCc3ccc([N+](=O)[O-])cc3)nc3ccccc3c2=O)cc1	i	i	82.1	25.4	?
O=C(CCOc1ccccc1)Nc1ccccc1[N+](=O)[O-]	i	i	i	27	i
Cc1cccc2cc(CN(Cc3nnnn3Cc3ccco3)C3CCCC3)c3nnnn3c12	?	i	29.4	i	i
CC(C(=O)Nc1ccccc1-c1ccccc1)N1CCN(C(=O)c2ccccc2)CC1 (configuration not stated)	?	i	i	i	?
CCOc1ccc2nc(NC(=O)C34CC5CC(CC(NC(C)=O)(C5)C3)C4)sc2c1	i	i	i	i	?
CSCCC(=O)N(C)CC1CCN(CCc2cccc(C(F)(F)F)c2)CC1	i	i	i	i	4.1µM
CCc1nc2oc3ccccc3c(=O)c2c(=O)n1-c1ccc(C)cc1	i	i	64	41	i
CC(C)(C)NC(=O)c1cccc(NC(=O)c2ccco2)c1	i	i	i	i	i
CCOc1ccc2[nH]c(=O)c(CN(CCO)C(c3nnnn3C3CCCCC3)C(C)C)cc2c1 (configuration not stated)	3.29µM	i	i	i	i[5.75 µM]
O=C(c1cc2cc(Br)cc(Br)c2oc1=O)N1CCCC1	i	i	i	i	i
O=C(COC(=O)c1ccccc1SCC(=O)N1CCCC1)NC1CCCCC1	i	nt	nt	nt	?
Nc1c(-c2ccc(Cl)cc2)cnn1-c1cccc(C(F)(F)F)c1	i	i	i	i	i
CCO[C@H]1OC(C(=O)NC2CC2)=C[C@@H](c2csc3ccccc23)[C@@H]1CCCO	?	i	i	i	0.19µM
COCCn1c(C(C)C)nc2oc3ccccc3c(=O)c2c1=O	i	i	i	i	?
Cc1cccc(S(=O)(=O)c2c(N)n(Cc3ccco3)c3nc4ccccc4nc23)c1	8.3µM	i	i	i	i
Cc1ccc(N=c2c([N+](=O)[O-])nn(-c3ccc4c(c3)OCCO4)n2O)cc1F	i	i	141	33	?
O=C1C2C3C=CC(C4CC34)C2C(=O)N1/N=C/c1ccc([N+](=O)[O-])o1 (configuration not stated)	i	i	i	22	i
CCN(CC)CCN1C(=O)C(=O)/C(=C(/O)c2ccc(S(=O)(=O)N3CCOCC3)cc2)C1c1ccc(C(C)C)cc1 (configuration not stated)	i	i	i	i	i
C/C(=N\NC(=O)C1CC1c1ccccc1)c1cccs1 (configuration not stated)	i	i	i	i	i
Cc1ccc2ccccc2c1NC(=O)c1ccco1	i[0.00184 µM]	i	i	i	i
SMILES	Pf growth 48h	LmPK inh	Shiga inhibitor	Cycloheximide cs	Pf growth 96h
NNC(=O)c1ccc(Cn2cccn2)o1	i	i	51.9	i	i
O=C(N/N=C/c1sc(N2CCOCC2)nc1-c1ccccc1)c1cccc(S(=O)(=O)N2CCOCC2)c1	1.9µM	i	i	i	2.1µM
Nc1c(-c2cccc(Cl)c2)cnn1-c1ccccc1	i	i	70	45	i
CCCOc1ccc(CNC(=O)C2CCN(C(=O)N3CCOc4ccccc43)CC2)cc1	?	i	i	i	?
COc1cccc(/C=C2\SC(=S)N(CCCC(=O)Nc3ccc(C(=O)O)cc3)C2=O)c1	?	i	i	i	8.3µM
O=[N+]([O-])c1ccccc1/C=N/N1CCN(c2ccc(Cl)cc2)CC1	i	i	i	i	?
COc1cccc(CNC(=O)COC(=O)C2CC3CCCC(C2)C3=O)c1 (configuration not stated)	?	nt	nt	nt	i
O=C(O)COc1ccc2occ(C(=O)c3ccccc3)c2c1	i	i	i	i	nt
O=[N+]([O-])c1ccc(-c2cnc(SCc3ccccc3Cl)[nH]2)cc1	i	i	58	28	?
CCn1c2ccc(C)cc2c2nc3cc(C(=O)O)ccc3nc21	i	i	61	44	i
O=C(CN1CCN(S(=O)(=O)c2ccc(Br)cc2)CC1)Nc1ccc(F)cc1F	i	i	i	12.9	i
O=C(Nc1ccc(S(=O)(=O)NCc2ccccc2)cc1)C1CCCCC1	i	i	i	i	12µM
Cc1cc(=O)oc(C)c1C(=O)NCc1c(F)cc(F)cc1F	i	i	i	28	?

Source: PubChem BioAssay (National Center for Advancing Translational Sciences (NCATS))
